# Screening data (PubChem)
# S aureus QS inh: S. aureus quorum sensing inhibitors, primary screen, RNAIII-GFP reporter, flow cytometry; actives 0.3% (n = 24,000); S. aureus RN6390 RNAIII-GFP reporter, AIP-induced, flow cytometry 3 h; inhibition, % at 2 µM;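 active = share of bacteria positive for the green fluorescent reporter and its mean brightness both inhibited by 50% or more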;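 note: 0% = AIP-stimulated control and 100% = unstimulated bacteria without AIP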
# Proteasome disasm: inhibitors of ATP-driven 26S proteasome dissociation, primary screen, biochemical, bead-based flow cytometry, GFP-tagged proteasome. AID 751, 2007. actives 0.2% (n = 24,000). inhibition of disassembly, % (no concentration beside the values). anti-FLAG beads, GFP-proteasome disassembly;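 active = inhibition of disassembly above about 33%, limit read from the data; inconclusive = likely self-fluorescent, control bead median signal at least 40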;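 note: plate controls were ATP control with full disassembly for no effect and ATP-gamma-S intact proteasomes for full effect; higher percent means more bead fluorescence retained so stronger block of disassembly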
# LNCaP diff act: activators of LNCaP prostate cell differentiation, primary screen, flow cytometry side scatter. AID 795, 2007. actives 0.56% (n = 24,000). side scatter shift, % at 10 µM. 4 d;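 active = side scatter shift above 30%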;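 note: androgen-responsive LNCaP prostate cancer cells in charcoal-stripped serum medium; percent of cells past a gate set so DMSO wells show 10% shift; higher shift means more granular cells and more differentiation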
# * hit, by the source's call; ? = inconclusive; nt = not tested or not shown. Rows were chosen to be rich in hits. Some 1% of all compounds tested hit in one or more screens of this group.
SMILES,S aureus QS inh,Proteasome disasm,LNCaP diff act
Cc1ccc(CN2CCSc3ccc(C(=O)N4CCN(c5ncccn5)CC4)cc32)cc1,-1,0,44*
CCOc1ccc(C(=O)N2CCC(C(=O)c3ccc4c(c3)OCCO4)CC2)cc1,12,10,15
O=C(NCCc1c[nH]c2ccccc12)C(=O)NCC(c1ccco1)N1CCN(c2ccccc2F)CC1 (stereo not given),0,nt,nt
Cc1oc(-c2cccc(Cl)c2)nc1CN1CCCC(C(=O)NCCCN2CCOCC2)C1 (stereo not given),-8,4,26
Cc1ccc(-c2noc(CCC(=O)NC3CCN(Cc4ccccc4)CC3)n2)cc1,-3,1,32*
CCN1CCN(C(=O)C2CCN(Cc3nc(-c4cccc(Cl)c4)oc3C)CC2)CC1,-1,9,23
CCOc1ccc(-c2cc(C(=O)NCCCN3CCN(CC)CC3)c3ccccc3n2)cc1,-1,-2,37*
Cc1nn(-c2ccccc2)c(OC(=O)c2cccs2)c1S(=O)(=O)c1ccccc1,53*,0,6
N#Cc1c(NC(NC(=O)c2ccco2)C(=O)c2ccccc2)sc2c1CCCC2 (stereo not given),84*,0,2
Cc1ccc(C2C3CSCC=C3C(C#N)=C(N)C2(C#N)C#N)cc1 (stereo not given),-2,40*,2
Cc1nn(-c2ccccc2)c2sc(-c3n[nH]c(=S)o3)cc12,60*,8,4
CC1CCCCN1CCNC(=O)c1ccc2c(=O)n(CCc3ccccc3)c(=O)[nH]c2c1 (stereo not given),1,2,48*
Cc1ccc(-n2nc(C(=O)N3CCN(C)CC3)c3c4ccccc4n(C)c3c2=O)cc1,-2,0,10
COc1ccc(C2(C(=O)NCCCN(C)C)CCOCC2)cc1,-6,2,16
COc1ccc2c(c1)CCc1c(C(=O)Nc3ccn(Cc4ccc(C)cc4)n3)noc1-2,0,3,26
COc1ccc(CCNC(=O)C2CCN(Cc3nc(-c4ccc(Cl)cc4)oc3C)CC2)cc1OC,-3,3,10
COc1ccc(NS(=O)(=O)c2ccc3c(c2)CCC(=O)N3)c(OC)c1,-1,-3,6
COc1ccc(-c2cc3nc(C)cc(C)n3n2)c(OC)c1,-2,2,6
O=C(CSc1nc2c(c(=O)[nH]1)CCCC2)Nc1ccc(Cl)cc1F,-2,2,5
COC(=O)C1=C(C)N=c2s/c(=C/c3cccs3)c(=O)n2C1c1cccs1 (stereo not given),4,110*,31*
Nc1cc(OC(=O)c2cccs2)nn1S(=O)(=O)c1ccccc1,-2,0,5
COC(=O)c1ccc2c(c1)N(Cc1nc(-c3cccc(Cl)c3)oc1C)C(=O)C1CCCN21 (stereo not given),-1,81*,3
Cc1oc(-c2cccc(Cl)c2)nc1CN1CCC(C(=O)N2CCN(c3ccccn3)CC2)CC1,23,6,24
CC(C)Cc1cc(C(=O)NCCCN2CCOCC2)no1,0,0,4
Cc1ccc2c(c1)NC(=O)C(CC(=O)NCCCN1CCN(c3cc(Cl)ccc3C)CC1)O2 (stereo not given),0,-1,44*
SMILES,S aureus QS inh,Proteasome disasm,LNCaP diff act
O=C1OCc2cc(NC(=O)C3COc4ccccc4O3)ccc21 (stereo not given),0,9,5
COc1ccc(Oc2ccc(/C=C/C(=O)c3ccc(O)cc3)cc2[N+](=O)[O-])cc1,0,nt,nt
O=c1cc(N2CCC(Cc3ccccc3)CC2)[nH]c(=O)n1C1CCCCC1,16,7,18
O=c1cc(N2CCc3ccccc3C2)[nH]c(=O)n1C1CCCCC1,4,24,62*
O=C(NCCN1CCOCC1)c1ccc2c(c1)N(Cc1ccccc1)CCS2,10,0,4
COc1cc(OC)cc(C(C)=O)c1,-5,-2,7
CCc1ccc(-c2nc(CN3CCC(C(=O)N4CCN(c5ccccc5)CC4)CC3)c(C)o2)cc1,-6,4,35*
O=C(Nc1ccc(N2CCOCC2)c(F)c1)c1ccncc1,0,0,1
COc1cccc(-c2nc(CS(=O)(=O)CC(=O)NCCCN3CCc4ccccc4C3)c(C)o2)c1,-4,7,8
Cc1ccccc1C(=O)c1cccn1CC(=O)NCCN1CCN(c2cccc(C)c2C)CC1,0,nt,nt
Cc1ccc(NC(=O)COC(=O)c2ccn(C)n2)cc1,-1,1,8
CN1CCN(CCCNC(=O)c2ccc3c(c2)N(Cc2ccccc2)CCS3)CC1,-1,0,6
Oc1ccc(-c2nc3ncccn3c2Nc2ccc3c(c2)OCCO3)cc1,83*,0,1
COc1ccc2c(c1)CCc1c(C(=O)Nc3cc(C)n(Cc4ccc(Cl)cc4)n3)noc1-2,3,1,62*
Cc1nc2c3c(-c4ccccc4)nc(N4CCOCC4)nc3nn2c(C)c1CCC(=O)O,-3,0,4
O=C(CCc1nc(-c2ccccc2F)no1)NC1CCN(Cc2ccccc2)CC1,-7,-4,15
O=C(Nc1ccc(S(=O)(=O)NC2CCCC2)cc1)c1cnccn1,2,0,13
Cc1cccc(C(=O)N2CCC(n3nnc4cc(F)ccc43)CC2)c1,0,0,8
COc1ccc(-c2nc3ncccn3c2Nc2ccc3c(c2)OCCO3)cc1,-1,0,9
CCOC(=O)c1cnc2nc(C)[nH]n2c1=O,-1,-8,2
CCc1ccc(NC(=O)c2cc(-c3ccco3)on2)cc1,0,0,8
COC(=O)CSc1nnc(CNC(=O)Cc2ccccc2)n1-c1ccccc1OC,-4,-2,10
CCc1ccc(N/C(SCc2cccc(F)c2)=C(/C#N)C(=O)NCc2ccco2)cc1,65*,2,6
CC1CCN(CCCNC(=O)Cc2c(C(=O)O)n(C)c3ccccc23)CC1,-2,-3,10
COC(=O)c1ccccc1NC(=O)CN1CCC(n2nnc3cc(F)ccc32)CC1,0,3,30*
SMILES,S aureus QS inh,Proteasome disasm,LNCaP diff act
CC(C)Cc1nc2oc3c(N4CCN(CCO)CC4)ncnc3c2c2c1CCCC2,3,0,32*
C#CC(C)(CC)NC(=O)Cn1nnc(-c2ccc(S(C)(=O)=O)cc2)n1 (stereo not given),-2,0,12
CC(C(=O)Nc1ccc2c(c1)OCCO2)N1CCN(C(=O)c2ccco2)CC1 (stereo not given),-3,nt,nt
CC(C)(CC(=O)N1CCN(c2ccc(Cl)cc2)CC1)CC1=NS(=O)(=O)c2ccccc2N1,10,?,11
COc1ccc(N2CCN(C(=O)c3ccc(CNc4c(N5CCOCC5)c(=O)c4=O)cc3)CC2)cc1,-2,0,10
CCCCNC(=O)c1cc2c(-c3ccc(Cl)cc3)nn(C)c2s1,-7,0,4
CCCN1Cc2cccc(C(=O)Nc3ccc(OC)c(OC)c3)c2C1=O,-3,-1,12
CCc1ccc(CNC(=O)CN2C(=O)COc3ccccc32)cc1,-1,0,nt
COc1ccc(CCN2CCC(Nc3nc4ccccc4n3Cc3ccc(F)cc3)CC2)cc1,4,1,66*
